Four compounds from PubChem BioAssay (EPA / NIEHS) can be followed below.

Structures are written as SMILES. Active and inactive are the calls of the source. How the source made its calls: active means hit-call score of the fitted dose curve at least 0.9, where 1 is the maximum; inactive means score below 0.9.

What all share (details): mRNA level, 48 h; actives raise or lower the signal
Read-out in experiment [1]: Lipoprotein lipase (LPL), LPL (gene 4023)
Briefly: LTEA_HepaRG_LPL: Life Technologies and Expression Analysis (LTEA) Assay for Lipoprotein lipase (LPL) using HepaRG (AID 2283515). Put shortly:
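Differentiated HepaRG cells, plated 48 h, then exposed 48 h in serum-free induction medium to 8 concentrations (top 100 uM, half-log steps) in 0.5% DMSO, duplicate. LPL mRNA measured by qRT-PCR, normalized to ACTB, GAPDH and POLR2A.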

Read-out in experiment [2]: MicroRNA 122 (MIR122), gene 406906
Briefly: LTEA_HepaRG_MIR122: Life Technologies and Expression Analysis (LTEA) Assay for MicroRNA 122 (MIR122) using HepaRG (AID 2283516). Further: the transcript read is the microRNA miR-122. Put shortly:
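HepaRG plated 48 h, switched to serum-free induction medium, then treated in duplicate for 48 h (100 uM top, half-log steps, 0.5% DMSO vehicle). RNA isolated, qRT-PCR performed, concentration-response fitted both directions relative to DMSO.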

Read-out in experiment [3]: MYC, MYC (gene 4609)
Briefly: LTEA_HepaRG_MYC: Life Technologies and Expression Analysis (LTEA) Assay for MYC using HepaRG (AID 2283518). The method, boiled down: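 Cells are thawed, plated and cultured 48 h, then treated for 48 h with test chemicals (eight half-log concentrations from 100 uM, 0.5% DMSO vehicle). RNA is isolated and MYC expression quantified by qRT-PCR against three housekeeping genes.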

Read-out in experiment [4]: matrix metalloproteinase-3 (MMP3), MMP3 (gene 4314)
Briefly: LTEA_HepaRG_MMP3: Life Technologies and Expression Analysis (LTEA) Assay for matrix metalloproteinase-3 (MMP3) using HepaRG (AID 2283519). Put shortly:
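HepaRG cells (~100,000/well) in serum-free induction medium were dosed in duplicate for 48 h with an 8-point half-log series from 100 uM, 0.5% DMSO. MMP3 mRNA was quantified by Fluidigm TaqMan qRT-PCR, normalized to three housekeeping genes.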

Read-out in experiment [5]: Paternally Expressed 10 (PEG10), PEG10 (gene 23089)
Briefly: LTEA_HepaRG_PEG10: Life Technologies and Expression Analysis (LTEA) Assay for Paternally Expressed 10 (PEG10) using HepaRG (AID 2283520). The method, boiled down: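 HepaRG, 48 h post-plating → serum-free induction medium → 48 h chemical exposure (duplicate, 8-pt, max 100 uM, half-log, 0.5% DMSO) → lysis in RLT → TaqMan qRT-PCR for PEG10, ACTB/GAPDH/POLR2A normalisation.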

Read-out in experiment [6]: Protein phosphatase 2A (PPP2R4), PTPA (gene 5524)
Briefly: LTEA_HepaRG_PPP2R4: Life Technologies and Expression Analysis (LTEA) Assay for Protein phosphatase 2A (PPP2R4) using HepaRG (AID 2283522). Put shortly: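 Readout is PPP2R4 transcript level by microfluidic qRT-PCR after 48 h chemical treatment of human HepaRG liver cells. Concentrations spanned 100 uM downward in half-log steps; gain or loss of signal was fitted relative to DMSO.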

Read-out in experiment [7]: solute carrier (SLC22A1), SLC22A1 (gene 6580)
Briefly: LTEA_HepaRG_SLC22A1: Life Technologies and Expression Analysis (LTEA) Assay for solute carrier (SLC22A1) using HepaRG (AID 2283524). The method, boiled down: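 Differentiated human HepaRG cells in serum-free induction medium, exposed 48 h in duplicate to 8-point half-log series from 100 µM top in 0.5% DMSO. SLC22A1 mRNA by TaqMan qRT-PCR normalized to ACTB, GAPDH, POLR2A; bidirectional fit versus DMSO.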

Read-out in experiment [8]: NAD(P)H dehydrogenase [quinone] 1 (NQO1), NQO1 (gene 1728)
Briefly: LTEA_HepaRG_NQO1: Life Technologies and Expression Analysis (LTEA) Assay for NAD(P)H dehydrogenase [quinone] 1 (NQO1) using HepaRG (AID 2283526). Put shortly:
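HepaRG, 48 h post-plating → serum-free induction medium → test chemical 48 h (duplicate, 100 uM top, half-log x8, 0.5% DMSO) → RNA isolation → qRT-PCR, ACTB/GAPDH/POLR2A normalization; bidirectional curve fit vs DMSO baseline.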

Read-out in experiment [9]: Nuclear factor erythroid 2-related factor 2 (Homo sapiens) (UniProt Q16236)
Briefly: LTEA_HepaRG_NFE2L2: Life Technologies and Expression Analysis (LTEA) Assay for Nuclear factor erythroid 2-related factor 2 (NFE2L2) Transcription Factor using HepaRG (AID 2283527).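 Further: TaqMan qRT-PCR transcript level normalised to ACTB GAPDH and POLR2A housekeeping genes.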 The method, boiled down:
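Differentiated human HepaRG cells, serum-free induction medium, exposed 48 h in duplicate to eight half-log concentrations up to 100 uM in 0.5% DMSO. NFE2L2 mRNA by Fluidigm TaqMan qRT-PCR, normalised to ACTB, GAPDH, POLR2A; bidirectional change versus DMSO.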

Read-out in experiment [10]: succinate dehydrogenase complex iron sulfur subunit B (SDHB), SDHB (gene 6390)
Briefly: LTEA_HepaRG_SDHB: Life Technologies and Expression Analysis (LTEA) Assay for succinate dehydrogenase complex iron sulfur subunit B (SDHB) using HepaRG (AID 2283528). Put shortly:
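Readout is SDHB transcript level by qRT-PCR, normalised to three housekeeping genes and fitted bidirectionally against 0.5% DMSO vehicle. Human HepaRG cells were treated for 48 h at up to 100 uM.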

Read-out in experiment [11]: solute carrier (SLCO1B1), SLCO1B1 (gene 10599)
Briefly: LTEA_HepaRG_SLCO1B1: Life Technologies and Expression Analysis (LTEA) Assay for solute carrier (SLCO1B1) using HepaRG (AID 2283530). The method, boiled down: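 Gain or loss of SLCO1B1 mRNA is fitted against the 0.5% DMSO vehicle in human HepaRG liver cells treated 48 h at up to 100 uM in half-log steps. Expression comes from qRT-PCR normalized to endogenous controls.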

Read-out in experiment [12]: sulfotransferase 2A1 (SULT2A1), SULT2A1 (gene 6822)
Briefly: LTEA_HepaRG_SULT2A1: Life Technologies and Expression Analysis (LTEA) Assay for sulfotransferase 2A1 (SULT2A1) using HepaRG (AID 2283531). The method, boiled down:
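Cells were plated and cultured 48 h, switched to serum-free induction medium, then dosed in duplicate for 48 h (8 concentrations, max 100 uM). RNA was isolated and SULT2A1 expression measured by qRT-PCR; gain or loss of signal fitted relative to DMSO.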

Read-out in experiment [13]: Transforming Growth Factor (TGFB1), TGFB1 (gene 7040)
Briefly: LTEA_HepaRG_TGFB1: Life Technologies and Expression Analysis (LTEA) Assay for Transforming Growth Factor (TGFB1) Transporter using HepaRG (AID 2283533). Put shortly:
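Expression change of TGFB1 in human HepaRG cells is measured after a 48 h chemical exposure, up to 100 uM in 0.5% DMSO vehicle. Curves are fitted in both directions relative to the DMSO baseline.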

Read-out in experiment [14]: TIMP1, TIMP1 (gene 7076)
Briefly: LTEA_HepaRG_TIMP1: Life Technologies and Expression Analysis (LTEA) Assay for TIMP1 using HepaRG (AID 2283534).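 On outcome: TaqMan qRT-PCR signal normalized to ACTB GAPDH and POLR2A housekeeping genes.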 The method, boiled down: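 We dosed human liver HepaRG cultures for 48 hours with up to 100 uM test chemical and measured TIMP1 expression by qRT-PCR. Activity in either direction is fitted relative to the 0.5% DMSO vehicle.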

Read-out in experiment [15]: Pyruvate Dehydrogenase Kinase 4 (PDK4), PDK4 (gene 5166)
Briefly: LTEA_HepaRG_PDK4: Life Technologies and Expression Analysis (LTEA) Assay for Pyruvate Dehydrogenase Kinase 4 (PDK4) using HepaRG (AID 2283525). The method, boiled down: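 HepaRG cells plated 48 h, then switched to serum-free induction medium and exposed in duplicate for 48 h to 8 half-log concentrations from 100 uM in 0.5% DMSO. PDK4 mRNA measured by qRT-PCR, normalized to ACTB, GAPDH and POLR2A; bidirectional fit versus DMSO.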

Read-out in experiment [16]: Signal transducer and activator of transcription 3 (Homo sapiens) (UniProt P40763)
Briefly: LTEA_HepaRG_STAT3: Life Technologies and Expression Analysis (LTEA) Assay for Signal transducer and activator of transcription (STAT3) using HepaRG (AID 2283529). Put shortly: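 Differentiated HepaRG cells, serum-free induction medium, dosed 48 h in duplicate, 8 half-log concentrations from 100 uM in 0.5% DMSO. STAT3 mRNA by qRT-PCR, normalised to ACTB, GAPDH, POLR2A; bidirectional fit versus DMSO.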

Read-out in experiment [17]: Phosphatase and tensin (PTEN), PTEN (gene 5728)
Briefly: LTEA_HepaRG_PTEN: Life Technologies and Expression Analysis (LTEA) Assay for Phosphatase and tensin (PTEN) using HepaRG (AID 2283523). The method, boiled down: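 HepaRG cells, 48 h after plating, exposed in duplicate for 48 h in serum-free induction medium to 8 half-log concentrations up to 100 uM (0.5% DMSO). PTEN mRNA by qRT-PCR, normalized to ACTB, GAPDH, POLR2A; bidirectional fit versus DMSO.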

Read-out in experiment [18]: Transforming Growth Factor (TGFA), TGFA (gene 7039)
Briefly: LTEA_HepaRG_TGFA: Life Technologies and Expression Analysis (LTEA) Assay for Transforming Growth Factor (TGFA) using HepaRG (AID 2283532). Put shortly: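 Differentiated HepaRG cells exposed 48 hours in serum-free induction medium, 0.5% DMSO vehicle, 8-point half-log series from 100 uM, in duplicate. TGFA mRNA by TaqMan qRT-PCR, normalised to ACTB, GAPDH, POLR2A; bidirectional fit versus DMSO.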

Sequence of Nuclear factor erythroid 2-related factor 2 (Homo sapiens) (Q16236 whole entry, looked up): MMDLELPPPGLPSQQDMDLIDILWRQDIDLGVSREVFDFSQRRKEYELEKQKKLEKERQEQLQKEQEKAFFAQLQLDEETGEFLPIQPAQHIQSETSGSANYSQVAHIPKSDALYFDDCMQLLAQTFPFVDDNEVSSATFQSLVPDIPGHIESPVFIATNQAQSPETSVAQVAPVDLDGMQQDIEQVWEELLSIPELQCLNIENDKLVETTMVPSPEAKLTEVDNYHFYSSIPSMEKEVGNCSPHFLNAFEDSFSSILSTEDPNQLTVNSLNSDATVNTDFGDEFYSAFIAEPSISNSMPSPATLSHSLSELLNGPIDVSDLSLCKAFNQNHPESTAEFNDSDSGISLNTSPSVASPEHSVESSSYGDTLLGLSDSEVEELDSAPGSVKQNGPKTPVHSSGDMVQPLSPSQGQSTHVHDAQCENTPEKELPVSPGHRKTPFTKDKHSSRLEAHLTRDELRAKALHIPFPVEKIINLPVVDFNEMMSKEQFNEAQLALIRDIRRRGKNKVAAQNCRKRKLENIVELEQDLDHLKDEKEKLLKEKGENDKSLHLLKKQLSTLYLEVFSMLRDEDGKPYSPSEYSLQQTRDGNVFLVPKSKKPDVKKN
Sequence of Signal transducer and activator of transcription 3 (Homo sapiens) (P40763 whole entry, looked up): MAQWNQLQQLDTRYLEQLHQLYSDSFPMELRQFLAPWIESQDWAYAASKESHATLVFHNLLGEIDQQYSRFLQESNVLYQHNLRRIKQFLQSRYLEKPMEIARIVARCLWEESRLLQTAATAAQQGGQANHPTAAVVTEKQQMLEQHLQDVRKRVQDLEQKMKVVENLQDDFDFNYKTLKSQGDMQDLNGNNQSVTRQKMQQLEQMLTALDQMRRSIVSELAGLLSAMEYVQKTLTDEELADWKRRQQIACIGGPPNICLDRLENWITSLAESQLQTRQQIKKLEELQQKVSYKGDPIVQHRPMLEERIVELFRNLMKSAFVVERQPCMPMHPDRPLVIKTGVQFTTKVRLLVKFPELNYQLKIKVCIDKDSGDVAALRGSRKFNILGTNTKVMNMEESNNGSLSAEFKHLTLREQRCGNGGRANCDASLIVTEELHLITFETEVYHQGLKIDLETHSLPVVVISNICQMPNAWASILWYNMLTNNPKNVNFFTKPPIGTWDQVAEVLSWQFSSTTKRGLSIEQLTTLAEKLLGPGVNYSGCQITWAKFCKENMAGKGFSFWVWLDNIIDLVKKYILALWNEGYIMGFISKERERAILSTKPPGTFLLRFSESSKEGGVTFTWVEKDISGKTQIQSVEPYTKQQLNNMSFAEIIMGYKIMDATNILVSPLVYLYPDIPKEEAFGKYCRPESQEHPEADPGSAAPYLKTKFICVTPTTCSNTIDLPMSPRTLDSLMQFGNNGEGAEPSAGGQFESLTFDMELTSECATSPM

By AC50 is commonly meant the midpoint of the concentration-response curve, whichever way the signal moves. Take `COc1cccc([C@H](O)C2CCN(CCc3ccc(F)cc3)CC2)c1OC`: the results for the AC50 in experiment [1] and in experiment [5] were 71.6 µM (active) and 9.92 µM (active), respectively. Besides, the compound was called inactive in [2], in [3], in experiment [4], in experiment [6], in [7] and in experiment [8]. Also, the result in [9], in [10], in experiment [11], in experiment [12], in [13] and in [14] was inactive.
Take `OCCO`: the compound was called inactive in experiment [1], in experiment [2], in experiment [4], in experiment [5], in [6] and in [7]. In addition, the call in [15], in experiment [8], in experiment [9], in [10], in experiment [16] and in [11] was inactive. The compound was classed as inactive in experiment [12], in experiment [13] and in [14].
As to `Cc1cc2c(cc1C(F)(F)F)N(C(=O)Nc1ccc(Oc3cccnc3C)nc1)CC2`, the AC50 was 80.4 µM (active) in experiment [1], 46 µM (active) in experiment [2], 30.1 µM (active) in experiment [7] and 83 µM (active) in experiment [14]. In addition, the compound was called inactive in experiment [3], in [4], in [5], in [6], in experiment [17] and in experiment [8]. The outcome in experiment [9], in [10], in [11], in [12] and in experiment [13] was inactive.
Regarding `CC1(C)NC(=O)N(c2ccc([N+](=O)[O-])c(C(F)(F)F)c2)C1=O`, the AC50 in experiment [1] was 76.2 µM (active); in experiment [2] it was 80.9 µM (active); in experiment [5], 15.7 µM (active); in experiment [7] it was 74.3 µM (active); in [15], 80.1 µM (active); in [10], 50 µM (active). Also, the AC50 is 69.3 µM (active) in [11], 84.1 µM (active) in [12] and 50 µM (active) in experiment [18]. Besides, the result in [6], in experiment [17], in experiment [8], in experiment [9], in experiment [16] and in experiment [13] was inactive. The outcome in [14] was inactive.
